Measured values reported in the supplement of paper PMC8975748.
Where a name gives a salt, the structure may show the parent alone.

Tested on: Saccharomyces cerevisiae BY4741 SeMeCo community
Experiment: z-score of prototroph abundance vs DMSO median; higher = larger share of this subpopulation than in DMSO controls
Details: 10 µM; 24 h; SM minimal medium; subpopulation (auxotrophy): Prototroph
Protocol: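 Fluorescent four-plasmid SeMeCo (self-establishing metabolically cooperating S. cerevisiae BY4741 community; plasmids pH-mRuby2, pL-mWasabi, pU-eCFP, pM-TagRFP657) was grown 24 h in minimal SM medium with each Selleck FDA-approved drug at 10 µM in 384-well plates. Cells were fixed and imaged by high-content confocal microscopy. For each auxotrophic subpopulation (and the prototroph), a z-score gives the deviation from the DMSO vehicle-control population median.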

| Compound | z-score of prototroph abundance |
| --- | --- |
| CCn1cc(C(=O)O)c(=O)c2cc(F)c(N3CCNCC3)cc21 [Norfloxacin] | 0.05 |
| CN1CCN(CCCN2c3ccccc3Sc3ccc(C(F)(F)F)cc32)CC1 [Trifluoperazine 2HCl] | 0.01 |
| Cc1cc(C)nc(NS(=O)(=O)c2ccc(N)cc2)n1 [Sulfamethazine] | 0 |
| O=C1[C@@H]2[C@H]3CC[C@H](C3)[C@@H]2C(=O)N1C[C@@H]1CCCC[C@H]1CN1CCN(c2nsc3ccccc23)CC1 [lurasidone] | 0.9 |
| O=C(C1CCCCC1)N1CC(=O)N2CCc3ccccc3C2C1 (stereo not given) [Praziquantel] | -0.09 |
| CC(C)c1c(C(=O)Nc2ccccc2)c(-c2ccccc2)c(-c2ccc(F)cc2)n1CC[C@@H](O)C[C@@H](O)CC(=O)O [Atorvastatin] | -2.62 |
| CC1(C)S[C@@H]2[C@H](NC(=O)[C@H](N)c3ccccc3)C(=O)N2[C@H]1C(=O)O [Ampicillin Trihydrate] | 0.28 |
| CC(=O)C1C(=O)C=C(C)OC1=O (stereo not given) [Sodium dehydroacetate] | -1.07 |
| CC(=O)NC[C@H]1CN(c2ccc(N3CCOCC3)c(F)c2)C(=O)O1 [Linezolid] | -0.12 |
| C[C@@H](CN1CC(=O)NC(=O)C1)N1CC(=O)NC(=O)C1 [Dexrazoxane HCl (ICRF-187, ADR-529)] | 0.46 |
| Fc1ccc([C@@H]2CCNC[C@H]2COc2ccc3c(c2)OCO3)cc1 [Paroxetine mesylate] | 0.14 |
| Clc1ccc(COC(Cn2ccnc2)c2ccc(Cl)cc2Cl)c(Cl)c1 (stereo not given) [Miconazole] | -9.47 |
| CNCCCN1c2ccccc2CCc2ccccc21 [Desipramine Hydrochloride] | -0.16 |
| CN(C)CCCC1(c2ccc(F)cc2)OCc2cc(C#N)ccc21 (stereo not given) [Citalopram HBr] | -0.34 |
| CO/N=C(\C(=O)N[C@@H]1C(=O)N2C(C(=O)O)=C(CSC(=O)c3ccco3)CS[C@H]12)c1csc(N)n1 [Ceftiofur HCl] | -0.76 |
| CC1=C(CC(=O)O)c2cc(F)ccc2/C1=C\c1ccc([S+](C)[O-])cc1 (stereo not given) [Sulindac] | 0.27 |
| O=C(O)CCc1nc(-c2ccccc2)c(-c2ccccc2)o1 [Oxaprozin] | 2.48 |
| OCc1ccccc1O[C@@H]1O[C@H](CO)[C@@H](O)[C@H](O)[C@H]1O [Salicin] | 0.58 |
| CCc1nc(N)nc(N)c1-c1ccc(Cl)cc1 [Pyrimethamine] | 0.23 |
| COc1ccc(CC2c3cc(OC)c(OC)cc3CC[N+]2(C)CCC(=O)OCCCCCOC(=O)CC[N+]2(C)CCc3cc(OC)c(OC)cc3C2Cc2ccc(OC)c(OC)c2)cc1OC (stereo not given) [Atracurium Besylate] | -0.17 |

| Compound | z-score of prototroph abundance |
| --- | --- |
| COc1ccc2[nH]c([S@@+]([O-])Cc3ncc(C)c(OC)c3C)nc2c1 [NEXIUM (esomeprazole magnesium)] | -0.6 |
| COC(=O)C1=C(C)NC(C)=C(C(=O)OC2CCCN(Cc3ccccc3)C2)C1c1cccc([N+](=O)[O-])c1 (stereo not given) [Benidipine HCl] | -0.13 |
| CC(C[N+](C)(C)C)OC(N)=O (stereo not given) [Bethanechol chloride] | -0.22 |
| CO[C@H]1C[C@@H]2CC[C@@H](C)[C@@](O)(O2)C(=O)C(=O)N2CCCC[C@H]2C(=O)O[C@H]([C@H](C)C[C@@H]2CC[C@H](n3cnnn3)[C@H](OC)C2)CC(=O)[C@H](C)/C=C(\C)[C@@H](O)[C@@H](OC)C(=O)[C@H](C)C[C@H](C)/C=C/C=C/C=C/1C [Zotarolimus(ABT-578)] | -17.5 |
| N=C(N)NS(=O)(=O)c1ccc(N)cc1 [Sulfaguanidine] | 1.31 |
| CC(C)[C@H](N)C(=O)OCC(CO)OCn1cnc2c(=O)[nH]c(N)nc21 (stereo not given in full) [Valganciclovir HCl] | 0.56 |
| CN[C@@H]1[C@@H](O)[C@@H](O[C@@H]2[C@@H](O)[C@H](O[C@H]3O[C@H](CN)[C@@H](O)[C@H](O)[C@H]3O)[C@@H](N)C[C@H]2NC(=O)[C@@H](O)CN)OC[C@]1(C)O [Isepamicin Sulphate] | -0.32 |
| Oc1c(I)cc(I)c2cccnc12 [Diiodohydroxyquinoline] | -3.05 |
| c1ccc(C2CN3CCSC3=N2)cc1 (stereo not given) [Tetramisole HCl] | 0.24 |
| CCc1cccc2c3c([nH]c12)C(CC)(CC(=O)O)OCC3 (stereo not given) [Etodolac] | 1.07 |
| C/C(=C\C(=O)OCCCCCCCCC(=O)O)C[C@@H]1OC[C@H](C[C@@H]2O[C@H]2[C@@H](C)[C@H](C)O)[C@@H](O)[C@H]1O [Mupirocin calcium] | -0.73 |
| COc1cccc(CCc2ccccc2OCC(CN(C)C)OC(=O)CCC(=O)O)c1 (stereo not given) [Sarpogrelate hydrochloride] | 0.79 |
| OC(c1cc(C(F)(F)F)nc2c(C(F)(F)F)cccc12)C1CCCCN1 (stereo not given) [Mefloquine HCl] | -0.39 |
| Cc1cccc(C)c1NC(=O)C1CCCCN1C (stereo not given) [Mepivacaine HCl] | -0.33 |
| CO/N=C(\C(=O)N[C@@H]1C(=O)N2C(C(=O)O)=C(CSC(=O)c3ccco3)CS[C@H]12)c1csc(N)n1 [Ceftiofur] | -0.44 |
| C[N+]1(C)[C@@H]2CC[C@H]1C[C@@H](OC(=O)C(O)c1ccccc1)C2 (stereo not given in full) [Homatropine Methylbromide] | 0.29 |
| Nc1nc2ccc(OC(F)(F)F)cc2s1 [Riluzole] | 0.62 |
| CC(C)(O/N=C(\C(=O)N[C@@H]1C(=O)N2C(C(=O)[O-])=C(C[n+]3ccccc3)CS[C@H]12)c1csc(N)n1)C(=O)O [Ceftazidime] | 0.11 |
| OCCN1CCN(CC/C=C2/c3ccccc3Sc3ccc(C(F)(F)F)cc32)CC1 [Flupenthixol dihydrochloride] | -0.24 |
| COC(=O)Nc1nc2cc(C(=O)c3ccccc3)ccc2[nH]1 [Mebendazole] | -1.69 |
